PubChem BioAssay AID1159580 (chemical genetic matrix, 2015)
Several values for one entry are separate records, joined by “and”; a condition that tells them apart may be missing. Equal values may be shown once. The campaign covered roughly 5,500 compounds. About 2,000 (36%) were called active. Another 18% or so got no clear call; they are omitted. Cut-off read from the data, not from the text of the source: active = normalized growth mostly below about 0.91 (no sharp cut-off); inconclusive = no clear call, values can overlap the other calls; inactive = mostly above about 0.92. Some of the results follow.

Experiment: chemical genetic growth profiling, strain panel (AID 1159580);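 note: tested at 20 µM; growth read once vehicle control cultures reached saturation at 30 °C; 1 = growth at the plate median or of vehicle wells; lower values mean less growth of the strain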
Conditions: S. cerevisiae deletion strains, growth OD

Measured: normalized growth

C[C@@H]1O[C@@H](OC[C@H]2OC(Oc3c(-c4ccc(OCCO)c(OCCO)c4)oc4cc(OCCO)cc(O)c4c3=O)[C@H](O)[C@@H](O)[C@@H]2O)[C@H](O)[C@H](O)[C@H]1O (stereo not given in full)
inactive: locus YAL013W, strain DEP1, stronger effect = lower value 0.994 | locus YAL021C, strain ccr4, stronger effect = lower value 0.972 | locus YAL026C, strain drs2, stronger effect = lower value 0.973 | locus YAL030W, strain snc1, stronger effect = lower value 0.946 | locus YBL061C, strain skt5, stronger effect = lower value 0.974 | locus YBR009C, strain hhf1, stronger effect = lower value 0.981 | locus YBR021W, strain FUR4, stronger effect = lower value 1.02 | locus YBR023C, strain chs3, stronger effect = lower value 0.956 | locus YBR171W, strain sec66, stronger effect = lower value 0.945 | locus YBR229C, strain ROT2, stronger effect = lower value 0.961 | locus YBR231C, strain swc5, stronger effect = lower value 0.962 | locus YBR279W, strain paf1, stronger effect = lower value 0.967 | locus YCL011C, strain gbp2, stronger effect = lower value 0.952 | locus YCL016C, strain dcc1, stronger effect = lower value 0.984 | locus YCL029C, strain bik1, stronger effect = lower value 1.01 | locus YCL061C, strain MRC1, stronger effect = lower value 0.973 | locus YCL069W, strain vba3, stronger effect = lower value 0.966 | locus YCR088W, strain abp1, stronger effect = lower value 0.969 | locus YDL005C, strain med2, stronger effect = lower value 0.963 | locus YDL035C, strain GPR1, stronger effect = lower value 0.945 | locus YDL040C, strain nat1, stronger effect = lower value 0.972 | locus YDL074C, strain BRE1, stronger effect = lower value 1.01 | locus YDL101C, strain DUN1, stronger effect = lower value 0.979 | locus YDL185W, strain tfp1, stronger effect = lower value 0.973 | locus YDL192W, strain arf1, stronger effect = lower value 0.992 | locus YDR001C, strain nth1, stronger effect = lower value 0.943 | locus YDR069C, strain doa4, stronger effect = lower value 0.931 | locus YDR101C, strain arx1, stronger effect = lower value 1.04 | locus YDR137W, strain rgp1, stronger effect = lower value 0.938 | locus YDR159W, strain sac3, stronger effect = lower value 0.94 | locus YDR162C, strain NBP2, stronger effect = lower value 0.985 | locus YDR195W, strain ref2 0.892 | locus YDR297W, strain sur2, stronger effect = lower value 0.974 | locus YDR318W, strain mcm21, stronger effect = lower value 0.963 | locus YDR334W, strain swr1, stronger effect = lower value 0.916 | locus YDR335W, strain msn5, stronger effect = lower value 0.958 | locus YDR388W, stronger effect = lower value 0.994 | locus YDR392W, strain spt3, stronger effect = lower value 1.02 | locus YDR502C, strain sam2, stronger effect = lower value 0.995 | locus YEL003W, strain gim4, stronger effect = lower value 0.968 | locus YEL037C, strain rad23, stronger effect = lower value 0.955 | locus YEL061C, strain CIN8 (second series), stronger effect = lower value 0.947 | locus YEL061C, strain CIN8, stronger effect = lower value 0.997 | locus YER015W, strain faa2, stronger effect = lower value 0.984 | locus YER016W, strain bim1, stronger effect = lower value 0.96 | locus YER110C, stronger effect = lower value 0.978 | locus YER111C, strain swi4, stronger effect = lower value 0.963 | locus YER155C, strain BEM2 (second series), stronger effect = lower value 0.974 | locus YER155C, strain BEM2, stronger effect = lower value 1 | locus YER167W, strain BCK2, stronger effect = lower value 1.01 | locus YFR010W, strain ubp6, stronger effect = lower value 0.946 | locus YGL078C, strain dbp3, stronger effect = lower value 0.996 | locus YGL086W, strain mad1, stronger effect = lower value 1.03 | locus YGL167C, strain pmr1, stronger effect = lower value 0.933 | locus YGL173C, strain kem1, stronger effect = lower value 0.993 | locus YGL227W, strain vid30, stronger effect = lower value 0.938 | locus YGL240W, strain doc1, stronger effect = lower value 0.958 | locus YGL248W, strain PDE1, stronger effect = lower value 0.965 | locus YGL253W, strain hxk2, stronger effect = lower value 0.965 | locus YGR078C, strain PAC10, stronger effect = lower value 0.984 | locus YGR135W, strain pre9, stronger effect = lower value 0.97 | locus YGR252W, strain gcn5, stronger effect = lower value 0.947 | locus YHR013C, strain ard1, stronger effect = lower value 0.973 | locus YHR027C, strain rpn1, stronger effect = lower value 0.958 | locus YHR030C, strain SLT2, stronger effect = lower value 1 and 0.999 | locus YHR079C, strain IRE1 (second series), stronger effect = lower value 1 | locus YHR079C, strain IRE1, stronger effect = lower value 1.02 | locus YHR094C, strain hxt1, stronger effect = lower value 0.969 | locus YHR129C, strain ARP1, stronger effect = lower value 0.99 | locus YHR142W, strain chs7, stronger effect = lower value 0.958 | locus YHR200W, strain rpn10, stronger effect = lower value 0.983 | locus YIL066C, strain RNR3, stronger effect = lower value 0.972 | locus YIL073C, strain SPO22, stronger effect = lower value 0.969 | locus YIL125W, strain kgd1, stronger effect = lower value 0.991 | locus YIR030C, strain dcg1, stronger effect = lower value 0.993 | locus YJL092W, strain hpr5, stronger effect = lower value 0.967 | locus YJL095W, strain BCK1 (second series), stronger effect = lower value 0.967 | locus YJL095W, strain BCK1, stronger effect = lower value 0.972 and 1.01 | locus YJL115W, strain asf1, stronger effect = lower value 0.948 | locus YJL129C, strain trk1, stronger effect = lower value 0.954 | locus YJL134W, strain LCB3, stronger effect = lower value 0.99 | locus YJL154C, strain vps35, stronger effect = lower value 0.958 | locus YJL164C, strain tpk1, stronger effect = lower value 0.995 | locus YJL166W, strain qcr8, stronger effect = lower value 0.971 | locus YJL168C, strain set2, stronger effect = lower value 0.993 | locus YJL187C, strain SWE1 (second series), stronger effect = lower value 0.983 | locus YJR043C, strain POL32, stronger effect = lower value 0.972 | locus YJR066W, strain TOR1, stronger effect = lower value 0.941 | locus YJR075W, strain HOC1, stronger effect = lower value 0.983 | locus YKL009W, strain mrt4, stronger effect = lower value 0.978 | locus YKL068W, stronger effect = lower value 0.973 | locus YKL085W, strain MDH1 (second series), stronger effect = lower value 0.981 | locus YKL085W, strain MDH1, stronger effect = lower value 0.981 | locus YKL160W, strain elf1, stronger effect = lower value 0.986 | locus YKL190W, strain CNB1, stronger effect = lower value 0.992 | locus YKR001C, strain vps1, stronger effect = lower value 0.994 | locus YKR026C, strain gcn3, stronger effect = lower value 0.946 | locus YKR091W, strain srl3, stronger effect = lower value 0.974 | locus YLL001W, strain dnm1, stronger effect = lower value 0.963 | locus YLL026W, stronger effect = lower value 0.947 | locus YLL041C, strain sdh2, stronger effect = lower value 0.959 | locus YLR027C, strain aat2, stronger effect = lower value 0.964 | locus YLR039C, strain RIC1, stronger effect = lower value 1.07 | locus YLR058C, strain SHM2, stronger effect = lower value 0.978 | locus YLR102C, strain apc9, stronger effect = lower value 0.986 | locus YLR113W, strain HOG1, stronger effect = lower value 1.01 | locus YLR221C, strain rsa3, stronger effect = lower value 0.986 | locus YLR258W, strain gsy2, stronger effect = lower value 0.971 | locus YLR262C, strain YPT6 (second series), stronger effect = lower value 0.961 | locus YLR262C, strain YPT6, stronger effect = lower value 1.08 | locus YLR268W, strain sec22, stronger effect = lower value 1.03 | locus YLR320W, strain mms22, stronger effect = lower value 1.01 | locus YLR330W, strain CHS5, stronger effect = lower value 1 | locus YLR342W, strain FKS1 (second series), stronger effect = lower value 0.985 | locus YLR342W, strain FKS1, stronger effect = lower value 0.974 | locus YLR357W, strain rsc2, stronger effect = lower value 0.947 | locus YLR370C, strain arc18, stronger effect = lower value 0.954 | locus YLR371W, strain rom2, stronger effect = lower value 0.963 | locus YLR384C, strain iki3, stronger effect = lower value 0.962 | locus YLR418C, strain cdc73, stronger effect = lower value 0.959 | locus YML016C, strain PPZ1, stronger effect = lower value 0.996 | locus YML032C, strain rad52, stronger effect = lower value 0.952 | locus YML120C, strain ndi1, stronger effect = lower value 0.963 | locus YML124C, strain tub3, stronger effect = lower value 1.01 | locus YMR058W, strain fet3, stronger effect = lower value 0.959 | locus YMR078C, strain ctf18, stronger effect = lower value 0.988 | locus YMR125W, strain sto1, stronger effect = lower value 0.948 | locus YMR129W, stronger effect = lower value 0.972 | locus YMR205C, strain PFK2, stronger effect = lower value 0.977 | locus YMR223W, strain ubp8, stronger effect = lower value 0.985 | locus YMR231W, strain pep5, stronger effect = lower value 0.971 | locus YMR307W, strain GAS1, stronger effect = lower value 1.01 | locus YNL067W, strain RPL9B, stronger effect = lower value 0.978 | locus YNL071W, strain lat1, stronger effect = lower value 0.971 | locus YNL128W, strain TEP1, stronger effect = lower value 0.998 | locus YNL183C, strain NPR1, stronger effect = lower value 0.936 | locus YNL209W, strain ssb2, stronger effect = lower value 0.958 | locus YNL233W, strain BNI4, stronger effect = lower value 0.993 | locus YNL248C, strain rpa49, stronger effect = lower value 0.973 | locus YNL250W, strain rad50, stronger effect = lower value 0.984 | locus YNL271C, strain bni1, stronger effect = lower value 0.993 | locus YNL298W, strain CLA4, stronger effect = lower value 0.973 | locus YNL307C, strain MCK1, stronger effect = lower value 0.988 | locus YNL322C, strain KRE1 (second series), stronger effect = lower value 0.949 | locus YNR049C, strain mso1, stronger effect = lower value 0.965 | locus YNR052C, strain pop2, stronger effect = lower value 0.99 | locus YOL012C, strain htz1 1.9 | locus YOL147C, strain pex11, stronger effect = lower value 0.991 | locus YOR001W, strain rrp6, stronger effect = lower value 0.962 | locus YOR061W, strain CKA2, stronger effect = lower value 0.954 | locus YOR069W, strain VPS5, stronger effect = lower value 0.994 | locus YOR070C, strain gyp1, stronger effect = lower value 0.977 | locus YOR080W, strain dia2, stronger effect = lower value 0.943 | locus YOR083W, strain WHI5, stronger effect = lower value 0.987 | locus YOR106W, strain vam3, stronger effect = lower value 0.943 | locus YOR136W, strain idh2, stronger effect = lower value 0.984 | locus YOR144C, strain elg1, stronger effect = lower value 0.986 | locus YOR184W, strain ser1, stronger effect = lower value 0.987 | locus YOR231W, strain MKK1, stronger effect = lower value 1.03 | locus YOR265W, strain rbl2, stronger effect = lower value 0.963 | locus YOR270C, strain vph1, stronger effect = lower value 0.94 | locus YOR290C, strain snf2, stronger effect = lower value 0.972 | locus YOR316C, strain cot1, stronger effect = lower value 0.982 | locus YPL051W, strain arl3, stronger effect = lower value 0.956 | locus YPL055C, strain LGE1, stronger effect = lower value 0.994 | locus YPL078C, strain atp4, stronger effect = lower value 0.952 | locus YPL106C, strain sse1, stronger effect = lower value 0.925 | locus YPL240C, strain hsp82, stronger effect = lower value 0.972 | locus YPL241C, strain CIN2, stronger effect = lower value 1 | locus YPL256C, strain CLN2, stronger effect = lower value 1.01 | locus YPR119W, strain clb2, stronger effect = lower value 0.996 | locus YPR141C, strain kar3, stronger effect = lower value 0.974 | locus YPR163C, strain tif3, stronger effect = lower value 0.993 | locus YPR167C, strain met16, stronger effect = lower value 0.99 | strain wtn01, stronger effect = lower value 1.02
